# Molecular target: ZNF512B
# Experiment: pooled miR-30 sensor sort-seq; sequence = guide strand
# Conditions: shRNA
# Also: reference of the scale not given here.
row,Sequence,sensor-assay potency score (higher = more potent)
1,TTCGTAACTGTCACAAGCTTTG,-1.03
2,TTGGACTTGAACTGCTTCCGGC,-0.182
3,TTGAAGGGCATCAAGCTTCTGC,0.255
4,TGAGTTTGGACACTTCACCCTC,-0.0834
5,TTGCTGACCACAATGGGCCTGC,0.0376
6,TACTTGAGCCCGTAGATGCTGG,-0.743
7,TTTTTCTTCCCTTCTGTCTTGT,0.00205
8,TTTCGTAACTGTCACAAGCTTT,-0.797
9,TAGTGTGGTAGTTGAGGCCGGC,-0.21
10,TTCGGAACCAGTTCTCTGCGTG,-0.0926
11,TTGCTGACTCCCACCTTCCGGC,-0.809

# Molecular target: ZNF517
# Experiment: as above
# Conditions: shRNA
row,Sequence,sensor-assay potency score (higher = more potent)
1,TTCAGCGTGTAGCTCCTGCGGA,-0.596
2,TTCTGGTGCTGCAGCAGCCGGG,-1.68
3,TTGTGAAGTACACAGCCACATC,-1.38
4,TGCTCGTTGAGGGTGAACCTGC,-1.07
5,TTCTCTGCAGAGGAGACTCCAT,-1.52
6,TCGTTCAGCGTGTAGCTCCTGC,-0.267
7,TCTTCCTGCAGAACCCTTGGGG,-0.177
8,TCCTTGTGAAGTACACAGCCAC,-1.39
9,TCGTTGAGGGTGAACCTGCGGC,-0.629
10,TTGTATCTGAACGCCTTGCCGC,-1.19
11,TTTGGCAACAAGAAAGCCTAGT,0.561
12,TTGAGGGTGAACCTGCGGCAGA,-1.5

# Molecular target: ZNF543
# Experiment: as above
# Conditions: shRNA
row,Sequence,sensor-assay potency score (higher = more potent)
1,TTTCACTCCAGTGTGAATCTGT,0.767
2,TTCTGTGTAATCTTTGTACATA,-0.793
3,TTGTACATACACCATCATCTGA,-0.467
4,TTTTTAAACACTTTCCCGCATT,-0.669
5,TTCACTTGAGTGTGAATCCGTT,-0.0362
6,TAATCTTTGTACATACACCATC,-0.698
7,TCTTTGTACATACACCATCATC,-1.6
8,TTCTTTTTAAACACTTTCCCGC,-0.356
9,TTCAGAACTCATTTTCTCCAGC,0.596
10,TTCTGTTGAAACTTGTTTCTGT,0.852
11,TGTAGTGTCGAATGAAACCTGG,-0.172
12,TAGGAATTTTTCTCTTCGCGAA,-0.467

# Molecular target: ZNF548
# Experiment: as above
# Conditions: shRNA
row,Sequence,sensor-assay potency score (higher = more potent)
1,TAACCTCTGACACTCCTACAGA,-0.754
2,ATTTGTAATCATTTTGTCCAGT,-0.192
3,TTCACTAGTGTGAACTGTCTGA,0.39
4,ATTCATAAGACCTTTCTCCTGT,0.892
5,TGTCTCACTAGGGTGGACCTTC,-0.0557
